In PubChem BioAssay AID1276 (Columbia University Molecular Screening Center, 2008):
Screen size: about 190,000 compounds; about 2,000 (1.1%) were called active. This is one part of a sample in which actives are shown more often than they occur. Values without a mark were called inactive.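 The calls were made as follows: active = activation above a set limit, based on mean plus 3 SD of controls (cut at about 140% in these data); inconclusive = one replicate above the limit, the other below; inactive = the rest.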

experiment: APP 5'UTR reporter signal increase – luciferase, SH-SY5Y cells, primary screen (AID 1276); conditions: SH-SY5Y APP 5'UTR luciferase reporter, luminescence; at 2 µM; active compounds read high; zero percent = DMSO vehicle wells

Which activation does the source give for `Cc1ccc(-c2csc(NNC(=O)c3ccccc3)n2)cc1` here?
The activation was 3.5%.

For `NC(=O)COC(=O)/C=C/c1ccc2ccccc2n1`, which activation is on record?
Its activation is 2.32%.

For `CC(C)(C)NS(=O)(=O)c1ccc(NC(=O)NC2CCCCC2)cc1`, which activation is on record?
Its activation is -13.3%.

Which activation does the source give for `Cc1ccccc1Nc1nc(N)nc(CSc2ccccc2)n1` here?
The activation was 159% (active).

Which activation does the source give for `CCOc1ccc(C(=O)NC(=S)Nc2ccc(N3CCOCC3)c(Cl)c2)cc1[N+](=O)[O-]` here?
The activation was -10.7%.

Which activation does the source give for `COc1ccc(CN(C)C(C)C(=O)NC2CCCc3ccccc32)cc1` (stereo not given) here?
Its activation is 9.96%.

Which activation does the source give for `COc1cc([N+](=O)[O-])ccc1NC(=O)CN1CCCC1` here?
Its activation is -0.5%.

With `CN(c1ccc(C(=O)NCCC2=CCCCC2)cc1)S(C)(=O)=O` as the molecule, how does the activation read?
Its activation is 76%.

For `O=C(CN1C(=O)c2cccc3cccc1c23)Nc1ccccc1`, which activation is on record?
The activation was -9.88%.

Which activation does the source give for `O=C(NNC(=S)NCCCN1CCOCC1)c1ccncc1` here?
Its activation is 1.62%.

For `Cc1ccc(-n2cc3ccc([N+](=O)[O-])cc3n2)cc1`, which activation is on record?
Its activation is 179% (active).

Which activation does the source give for `Cc1cccc(/C(N)=N/OC(=O)c2ccccc2Cl)c1` here?
Its activation is 206% (active).

Which activation does the source give for `CCOc1cccc(/C=C/c2ccc3ccccc3n2)c1OC(C)=O` here?
Its activation is 216% (active).

Which activation does the source give for `Cc1nc2ccccc2cc1C(=O)N/N=C/c1ccc([N+](=O)[O-])cc1` here?
Its activation is -13.5%.

For `CCOC(=O)c1ccc(NC2Nc3cc(C)nn3S2)cc1` (stereo not given), which activation is on record?
Its activation is 4.66%.

With `CC(C)c1nc(-c2ccccn2)no1` as the molecule, how does the activation read?
Its activation is 7.91%.

Which activation does the source give for `Cc1ccc(CN(Cc2cccnc2)C(=S)Nc2cc(Cl)ccc2C)cc1` here?
The activation was 2.52%.

For `COC(=O)c1ccc(NC(=O)c2ccco2)cc1`, which activation is on record?
Its activation is 120%.

Which activation does the source give for `CN1CCN(c2nc(Nc3ccc(O)cc3)nc3ccccc23)CC1` here?
Its activation is 18.9%.

With `COC(=O)c1sccc1NC(=O)c1csc2c1CCCC2` as the molecule, how does the activation read?
The activation was -8.07%.

For `COc1ccc(/C=N/N=C/c2c[nH]c(=O)c(C#N)c2Nc2ccccc2)cc1`, which activation is on record?
Its activation is -8.9%.

With `COc1ccc(-n2ncc3c(N4CCc5ccccc54)ncnc32)cc1` as the molecule, how does the activation read?
The activation was 204% (active).

Which activation does the source give for `COc1ccc(OCCNS(=O)(=O)Cc2ccccc2)cc1` here?
Its activation is 8.23%.

With `O=C(Nc1nc2ccccc2s1)c1ccc2c(c1)OCO2` as the molecule, how does the activation read?
The activation was 183% (active).

With `CC(C)c1ccc(NC(=O)NC2CCCCC2)cc1` as the molecule, how does the activation read?
The activation was 139% (active).

For `O=[N+]([O-])c1ccc2oc(-c3cccc(O)c3)nc2c1`, which activation is on record?
The activation was 184% (active).

With `COC(=O)c1sc(NC(=O)c2csc3c2CCCC3)nc1C` as the molecule, how does the activation read?
Its activation is 95.3%.

For `CCN(CC)c1ccc2c(Nc3ccccc3)c(C=O)c(=O)oc2c1`, which activation is on record?
The activation was -11.3%.

Which activation does the source give for `O=C(COc1ccc(S(=O)(=O)N2CCCCC2)cc1)NCc1ccccn1` here?
Its activation is 2.08%.

For `Cc1ccc(S(=O)(=O)/N=C(/Nc2ccc3[nH]c(=O)[nH]c3c2)c2ccccc2)cc1`, which activation is on record?
The activation was -13.5%.

For `COc1ccc2nc(Nc3nc4ccc(NC(C)=O)cc4s3)sc2c1`, which activation is on record?
Its activation is 20.2%.

Which activation does the source give for `O=C(Nc1ccc2nccnc2c1)c1ccco1` here?
Its activation is 39.6%.

With `CC(NC(=O)CSc1nc2c(cc1C#N)CN(C)CC2)c1ccccc1` (stereo not given) as the molecule, how does the activation read?
The activation was 1.35%.

With `CCN(C(=O)Cc1nc(N)n[nH]1)C1(C(=O)Nc2ccccc2)CCCCC1` as the molecule, how does the activation read?
Its activation is -3.52%.

For `N/C(=N\OC(=O)c1cc(-c2ccccc2)nc2ccccc12)c1ccncc1`, which activation is on record?
The activation was 7.36%.

With `COCCNc1nc2nonc2nc1N1CCCC1c1nccs1` (stereo not given) as the molecule, how does the activation read?
The activation was 2.4%.

With `O=C(CN1CCN(c2ccccn2)CC1)N1CCc2ccccc21` as the molecule, how does the activation read?
Its activation is 30.9%.

Which activation does the source give for `COC(=O)CN1C(=O)N/C(=C/c2ccc(OC)c(C)c2OC)C1=O` here?
The activation was -21.7%.

For `COc1ccc2nc(SCc3ccccc3)nc(C)c2c1`, which activation is on record?
The activation was 170% (active).

Which activation does the source give for `Cc1nn(Cc2ccc(F)cc2)c(C)c1NC(=O)c1cccnc1Cl` here?
The activation was 10.3%.

With `COc1ccccc1NC(=O)c1ccc(C)s1` as the molecule, how does the activation read?
Its activation is 141% (active).

For `N/C(=N\OC(=O)Cc1ccc([N+](=O)[O-])cc1)c1ccccn1`, which activation is on record?
Its activation is 60.6%.

With `COc1ccc(C2=NOC(COC(=O)c3ccc4ccccc4n3)C2)cc1` (stereo not given) as the molecule, how does the activation read?
Its activation is 16.6%.

With `COC(=O)CSc1nc(C)c2ccc(OC)cc2n1` as the molecule, how does the activation read?
The activation was 0.88%.

For `Cc1cccc(C)c1Nc1nnc(SCC(=O)Nc2sccc2C#N)s1`, which activation is on record?
Its activation is -9.91%.

With `O=C(NNC(=O)c1ccc(Cl)cc1Cl)c1cccs1` as the molecule, how does the activation read?
The activation was 59.2%.

For `Cc1cc(Oc2ccc(Cl)cc2)nc(SCC(=O)c2ccccc2)n1`, which activation is on record?
Its activation is 11.5%.

With `CCOCCCNC(=O)C(=O)NCCCOCC` as the molecule, how does the activation read?
Its activation is -1.33%.

With `CCn1ccnc1CN(C)Cc1nc(-c2ccc3c(c2)OCO3)no1` as the molecule, how does the activation read?
The activation was 14.5%.

For `O=C(c1cc(-c2cccs2)on1)N1CCCCC1`, which activation is on record?
The activation was 138% (active).

For `COc1cc(OC)c(-n2cc(-c3ccc(Cl)cc3)[nH]c2=O)cc1Cl`, which activation is on record?
Its activation is -7.27%.

With `COc1cccc(-c2nc3cc(C)ccc3o2)c1` as the molecule, how does the activation read?
Its activation is 172% (active).

With `Cc1ccnc(Nc2nc3ccccc3s2)n1` as the molecule, how does the activation read?
The activation was 127%.

With `O=C(NNc1ncnc2c1cnn2-c1ccccc1)c1ccco1` as the molecule, how does the activation read?
Its activation is 6%.

With `O=C(NCCC1=CCCCC1)c1ccc(Cl)c([N+](=O)[O-])c1` as the molecule, how does the activation read?
The activation was 8.77%.

Which activation does the source give for `CC(Nc1ccccc1)c1cccnc1` (stereo not given) here?
The activation was -12.4%.

Which activation does the source give for `c1ccc(-c2[nH]ncc2-c2nc3ccccc3[nH]2)cc1` here?
Its activation is -1.2%.

Which activation does the source give for `O=C(O)CCCCc1nc2ccccc2s1` here?
Its activation is -11.6%.

Which activation does the source give for `CCOc1ccc(CN2CCN(Cc3ccon3)CC2CCO)cc1` (stereo not given) here?
Its activation is 7.1%.

For `C/C(=N\Nc1ncc(Cl)cc1Cl)c1ccc(S(=O)(=O)NCc2ccco2)cc1`, which activation is on record?
The activation was 100%.

Which activation does the source give for `CCOc1nc(-c2ccc(OC)cc2)ccc1-c1noc(-c2cc(OC)c(OC)c(OC)c2)n1` here?
The activation was -12.3%.

For `COc1cc(SC)ccc1C(=O)NCCOc1ccccc1Cl`, which activation is on record?
Its activation is 143% (active).

With `CCN1CCC2(CCN(Cc3cn[nH]c3-c3ccc(OC)c(F)c3)C2)C1` (stereo not given) as the molecule, how does the activation read?
The activation was -14.3%.

With `CN1C(=O)/C(=C\c2ccc(-c3ccccc3)o2)SC1=S` as the molecule, how does the activation read?
Its activation is 5.23%.

For `COc1c(Cl)cc(C(=O)Nc2ccc(Cl)cn2)cc1Cl`, which activation is on record?
Its activation is 34.7%.
